Measurements as given in PubChem BioAssay AID1159580 (chemical genetic matrix, 2015).
Screen size: about 5,500 compounds; about 2,000 (36%) were called active. About 18% were inconclusive and are not listed. Cut-off read from the data, not from the text of the source: active = normalized growth mostly below about 0.91 (no sharp cut-off); inconclusive = no clear call, values can overlap the other calls; inactive = mostly above about 0.92. The list shows a part of the results.

Assay: chemical genetic growth profiling, strain panel (AID 1159580);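 note: tested at 20 µM; growth read once vehicle control cultures reached saturation at 30 °C; 1 = growth at the plate median or of vehicle wells; lower values mean less growth of the strain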
Conditions: S. cerevisiae deletion strains, growth OD
[1] = locus YAR019C, strain CDC15, stronger effect = lower value
[2] = locus YBL105C, strain PKC1, stronger effect = lower value
[3] = locus YBR135W, strain CKS1, stronger effect = lower value
[4] = locus YBR136W, strain MEC1, stronger effect = lower value
[5] = locus YBR160W, strain CDC28, stronger effect = lower value
[6] = locus YDL017W, strain CDC7, stronger effect = lower value
[7] = locus YDL028C, strain MPS1, stronger effect = lower value
[8] = locus YDL101C, strain DUN1, stronger effect = lower value
[9] = locus YDL108W, strain KIN28, stronger effect = lower value
[10] = locus YDL132W, strain cdc53, stronger effect = lower value
[11] = locus YDL214C, strain PRR2, stronger effect = lower value
[12] = locus YDR052C, strain DBF4, stronger effect = lower value
[13] = locus YDR054C, strain cdc34, stronger effect = lower value
[14] = locus YDR226W, strain ADK1, stronger effect = lower value
[15] = locus YDR477W, strain SNF1, stronger effect = lower value
[16] = locus YER123W, strain YCK3, stronger effect = lower value
[17] = locus YER133W, strain GLC7, stronger effect = lower value
[18] = locus YFL009W, strain cdc4, stronger effect = lower value
[19] = locus YFL029C, strain CAK1, stronger effect = lower value
[20] = locus YFR003C, strain YPI1, stronger effect = lower value
[21] = locus YFR019W, strain FAB1, stronger effect = lower value
[22] = locus YFR028C, strain CDC14, stronger effect = lower value
[23] = locus YGR040W, strain KSS1, stronger effect = lower value
[24] = locus YGR052W, strain FMP48, stronger effect = lower value
[25] = locus YGR092W, strain DBF2, stronger effect = lower value
[26] = locus YHR030C, strain SLT2, stronger effect = lower value
[27] = locus YHR079C, strain IRE1, stronger effect = lower value
[28] = locus YHR082C, strain KSP1, stronger effect = lower value
[29] = locus YHR205W, strain SCH9, stronger effect = lower value
[30] = locus YIL147C, strain SLN1, stronger effect = lower value
[31] = locus YJL095W, strain BCK1, stronger effect = lower value
[32] = locus YJL128C, strain PBS2, stronger effect = lower value
[33] = locus YJL157C, strain FAR1, stronger effect = lower value
[34] = locus YJR016C, strain ILV3, stronger effect = lower value
[35] = locus YJR066W, strain TOR1 (second series), stronger effect = lower value
[36] = locus YJR066W, strain TOR1, stronger effect = lower value
[37] = locus YKL048C, strain ELM1, stronger effect = lower value
[38] = locus YKL067W, strain YNK1, stronger effect = lower value
[39] = locus YKL101W, strain HSL1, stronger effect = lower value
[40] = locus YKL193C, strain SDS22, stronger effect = lower value
[41] = locus YKL203C, strain TOR2, stronger effect = lower value
[42] = locus YLR113W, strain HOG1, stronger effect = lower value
[43] = locus YLR133W, strain CKI1, stronger effect = lower value
[44] = locus YLR403W, strain SFP1, stronger effect = lower value
[45] = locus YML070W, strain DAK1, stronger effect = lower value
[46] = locus YMR001C, strain CDC5, stronger effect = lower value
[47] = locus YMR205C, strain PFK2 (second series), stronger effect = lower value
[48] = locus YMR277W, strain FCP1, stronger effect = lower value
[49] = locus YNL006W, strain LST8, stronger effect = lower value
[50] = locus YNL020C, strain ARK1, stronger effect = lower value
[51] = locus YNL161W, strain CBK1, stronger effect = lower value
[52] = locus YNL183C, strain NPR1, stronger effect = lower value
[53] = locus YNL207W, strain RIO2, stronger effect = lower value
[54] = locus YNL222W, strain SSU72, stronger effect = lower value
[55] = locus YNL307C, strain MCK1 (second series), stronger effect = lower value
[56] = locus YOL078W, strain AVO1, stronger effect = lower value
[57] = locus YOL136C, strain PFK27, stronger effect = lower value
[58] = locus YOR061W, strain CKA2, stronger effect = lower value
[59] = locus YOR119C, strain RIO1, stronger effect = lower value
[60] = locus YOR231W, strain MKK1, stronger effect = lower value
[61] = locus YOR329C, strain SCD5, stronger effect = lower value
[62] = locus YPL031C, strain PHO85, stronger effect = lower value
[63] = locus YPL153C, strain RAD53, stronger effect = lower value
[64] = locus YPL204W, strain HRR25, stronger effect = lower value
[65] = locus YPL209C, strain IPL1, stronger effect = lower value
[66] = locus YPL256C, strain CLN2, stronger effect = lower value
[67] = locus YPR025C, strain CCL1, stronger effect = lower value
[68] = locus YPR106W, strain ISR1, stronger effect = lower value
[69] = locus YPR111W, strain DBF20, stronger effect = lower value
[70] = strain NNK1, stronger effect = lower value
[71] = strain TSCII, stronger effect = lower value

Measured: normalized growth

Cc1cc(Cl)ccc1NC(=S)NNC(=S)Nc1ccc(F)cc1
active: [26] 0.763
inactive: [1] 0.968 | [2] 0.974 | [3] 0.972 | [4] 0.97 | [5] 0.966 | [6] 0.975 | [7] 0.969 | [8] 0.973 | [9] 0.97 | [10] 0.966 | [11] 0.943 | [12] 0.968 | [13] 0.943 | [14] 0.971 | [15] 0.898 | [16] 0.878 | [17] 0.925 | [18] 0.964 | [19] 0.965 | [20] 0.957 | [21] 0.964 | [22] 0.956 | [23] 0.912 | [24] 1.04 | [25] 0.863 | [27] 0.902 | [28] 0.986 | [29] 0.914 | [30] 0.964 | [31] 0.869 | [32] 0.93 | [33] 0.919 | [34] 0.96 | [35] 0.911 | [36] 0.917 | [37] 0.97 | [38] 0.916 | [39] 0.935 | [40] 0.964 | [41] 0.954 | [42] 0.929 | [43] 0.926 | [44] 0.896 | [45] 0.928 | [46] 0.965 | [47] 0.939 | [48] 0.95 | [49] 0.964 | [50] 0.921 | [51] 0.973 | [52] 0.923 | [53] 0.961 | [54] 0.972 | [55] 0.9 | [56] 0.957 | [57] 0.916 | [58] 0.937 | [59] 0.977 | [60] 0.924 | [61] 0.972 | [62] 0.899 | [63] 0.884 | [64] 0.861 | [65] 0.969 | [66] 0.904 | [67] 0.973 | [68] 0.971 | [69] 0.969 | [70] 0.96 | [71] 0.966

O=C(NNC(=S)Nc1ccc(F)cc1)c1ccccc1Cl
active: locus YOL006C, strain TOP1, stronger effect = lower value 0.629
inactive: locus YAL013W, strain DEP1, stronger effect = lower value 0.987 | locus YBR229C, strain ROT2, stronger effect = lower value 1 | locus YCL061C, strain MRC1, stronger effect = lower value 1 | [8] 1.04 | locus YDL134C, strain PPH21, stronger effect = lower value 0.976 | locus YDR150W, strain NUM1, stronger effect = lower value 0.987 | locus YEL061C, strain CIN8, stronger effect = lower value 0.958 | locus YGR078C, strain PAC10, stronger effect = lower value 0.972 | locus YGR229C, strain SMI1, stronger effect = lower value 0.97 | [26] 0.948 | locus YHR087W, strain rtc3, stronger effect = lower value 0.977 | locus YJR043C, strain POL32, stronger effect = lower value 1.01 | locus YJR075W, strain HOC1, stronger effect = lower value 1.01 | locus YKL190W, strain CNB1, stronger effect = lower value 0.966 | locus YLR039C, strain RIC1, stronger effect = lower value 0.933 | locus YLR058C, strain SHM2 (second series), stronger effect = lower value 0.98 | locus YLR085C, strain ARP6, stronger effect = lower value 0.897 | locus YLR262C, strain YPT6, stronger effect = lower value 0.963 | locus YML094W, strain GIM5, stronger effect = lower value 0.96 | locus YMR219W, strain ESC1, stronger effect = lower value 1.01 | locus YMR263W, strain SAP30, stronger effect = lower value 0.977 | locus YNL128W, strain TEP1, stronger effect = lower value 0.971 | locus YNL153C, strain GIM3, stronger effect = lower value 1.01 | locus YNL298W, strain CLA4 (second series), stronger effect = lower value 0.923 | locus YNL322C, strain KRE1, stronger effect = lower value 0.997 | locus YNR030W, strain Alg12, stronger effect = lower value 0.94 | locus YPL055C, strain LGE1, stronger effect = lower value 0.921 | locus YPL241C, strain CIN2, stronger effect = lower value 1.01 | locus YPR135W, strain CTF4, stronger effect = lower value 0.982

CCOC(=O)/C(=N/Nc1c(Cl)cccc1Cl)c1csc(N)n1
inactive: [1] 0.968 | [2] 0.982 | [3] 0.973 | [4] 0.972 | [5] 0.984 | [6] 0.98 | [7] 0.975 | [8] 0.986 | [9] 0.97 | [10] 0.971 | [11] 0.89 | [12] 0.973 | [13] 0.996 | [14] 0.973 | [15] 0.864 | [16] 0.906 | [17] 0.868 | [18] 0.959 | [19] 0.966 | [20] 0.97 | [21] 0.971 | [22] 0.968 | [23] 0.884 | [24] 0.933 | [25] 0.834 | [27] 0.837 | [28] 0.973 | [29] 0.994 | [30] 0.968 | [31] 0.873 | [32] 0.995 | [33] 0.864 | [34] 0.976 | [35] 0.868 | [36] 0.906 | [37] 0.986 | [38] 0.892 | [39] 0.918 | [40] 0.976 | [41] 0.921 | [43] 0.913 | [44] 0.864 | [45] 0.889 | [46] 0.976 | [47] 0.925 | [48] 0.975 | [49] 0.968 | [50] 0.904 | [51] 0.969 | [52] 0.91 | [53] 0.947 | [54] 0.969 | [55] 0.898 | [56] 0.978 | [57] 0.893 | [58] 0.906 | [59] 0.975 | [60] 0.864 | [61] 0.975 | [62] 0.852 | [63] 0.858 | [64] 0.805 | [65] 0.973 | [67] 0.976 | [68] 0.966 | [69] 0.947 | [70] 0.97 | [71] 0.963
active: [26] 0.69 | [42] 0.801 | [66] 0.859
